This is an account of results in PubChem BioAssay (NCI).

A short description of assay [1]: NCI Yeast Anticancer Drug Screen. Data for the rad50 strain (AID 155).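 Further: 0% = growth of vehicle-only cultures of the same strain.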 To be noted: S. cerevisiae rad50 strain growth inhibition; at 50.0 µM; stronger effect = higher value. In short, it runs like this:
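Genetically altered yeast (DNA repair pathway); compound treatment; growth inhibition vs vehicle ctrl.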

A short description of assay [2]: NCI Yeast Anticancer Drug Screen. Data for the mec2-1 strain (AID 157). The settings on record: S. cerevisiae mec2-1 strain, at 50.0 µM, stronger effect = higher value. The procedure, abridged: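 Growth inhibition is read against vehicle-treated controls after compound exposure of the mec2-1 yeast strain, which is defective in DNA damage repair or cell cycle control.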
Assay [3] in a line: NCI Yeast Anticancer Drug Screen. Data for the sgs1 mgt1 strain (AID 161).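 Further: 0% = growth of cultures given vehicle only.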 To be noted: S. cerevisiae sgs1 mgt1 strain, at 50.0 µM, stronger effect = higher value. In short, it runs like this: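 Growth of a repair-deficient yeast mutant was monitored after compound treatment and expressed as inhibition relative to vehicle-treated cultures.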
The nature of assay [4]: NCI Yeast Anticancer Drug Screen. Data for the cln2 rad14 strain (AID 165).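 Further: 0% = growth equal to vehicle treated cultures.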 To be noted: S. cerevisiae cln2 rad14 strain, at 50.0 µM, stronger effect = higher value. In short, it runs like this:
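Growth inhibition, relative to vehicle-treated controls, is the read-out. The test organism is a yeast strain with defined genetic alterations, cln2 rad14.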

Assay [5] in a line: NCI Yeast Anticancer Drug Screen. Data for the bub3 strain (AID 167). To be noted: S. cerevisiae bub3 mutant strain, at 50.0 µM, stronger effect = higher value. The procedure, abridged:
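Yeast carrying a defined mutation is treated with each compound, and growth is compared with that of vehicle-exposed cells to give inhibition.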

The nature of assay [6]: NCI Yeast Anticancer Drug Screen. Data for the mlh1 rad18 strain (AID 175). To be noted: S. cerevisiae mlh1 rad18 strain growth inhibition; at 50.0 µM; stronger effect = higher value. The procedure, abridged:
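Cells of a genetically altered yeast strain, deficient in DNA damage repair, were treated with compound. Their growth was then compared with that of vehicle-treated cultures to give inhibition.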

About 79,000 compounds went through this panel and 15% of them were active in at least one assay; those are over-represented in the sample as a whole. Values without a mark were called inactive. Calls of active or inactive are those of the source. No stated cut-off is given here; in the data, active means growth inhibition above about 70%; inactive means the rest.

As to `CC(=O)N(C)N=Nc1ccc(Cl)cc1`, the growth inhibition in assay [1] is 10.4%; in assay [2], 11.7%; in assay [3] it was 2.05%; in assay [4], -17.6%; in assay [5], 3.8%; in assay [6], 15.9%.
As for `O=S(=O)(Cc1ccccc1)C(I)c1ccccc1` (stereo not given), the growth inhibition in assay [1] is 82.2% (active); in assay [2], 55.9%; in assay [3], 65.5%; in assay [4], 51%; in assay [5] it was 60.7%; in assay [6], 73% (active).
Turning to `CCCCCCCCCCCCCCC(O)CO` (stereo not given), the growth inhibition was -11.3% in assay [1]; -12.7% in assay [2]; -4.45% in assay [3]; -102% in assay [4]; -27.1% in assay [5]; -20.9% in assay [6].
In the case of `CCc1ccc(/C(C#N)=C/c2ccccc2Cl)cc1`, the growth inhibition is 21.9% in assay [1]; 40.5% in assay [2]; 26.4% in assay [3]; 10.2% in assay [4]; 35.2% in assay [5]; 27.1% in assay [6].
Consider `O=C(N=C1[Se]C(=Nc2ccccc2)C(=Nc2ccccc2)N1c1ccccc1)c1ccccc1`, for which the growth inhibition is 9.45% in assay [1]; 5.1% in assay [2]; 6.55% in assay [3]; 20.6% in assay [4]; 2.75% in assay [5]; 3.25% in assay [6].
For `CCOC(=O)Nc1ccn(C2OC(COC(C)=O)C(OC(C)=O)C2OC(C)=O)c(=O)n1` (stereo not given), the growth inhibition is 19.9% in assay [1]; -11.4% in assay [2]; 15.1% in assay [3]; -46.4% in assay [4]; -1.9% in assay [5]; 8.3% in assay [6].
As for `CN1C(=O)CC2(C)c3cc(O)ccc3N(C)C12` (stereo not given), the growth inhibition in assay [1] was 53.6%; in assay [2] it was 30.1%; in assay [3], 54.5%; in assay [4] it was 64.3%; in assay [5], 32.6%; in assay [6], -81.7%.
With `Brc1ncccn1`, the growth inhibition in assay [1] was 23.8%; in assay [2], -16.9%; in assay [3], 0.65%; in assay [4], 17.9%; in assay [5] it was 7.75%; in assay [6] it was 14.8%.
Turning to `CC(=O)Oc1ccc(=O)[nH]c1`, the growth inhibition in assay [1] is 1.3%; in assay [2], -11.9%; in assay [3], 2.2%; in assay [4], -18.4%; in assay [5] it was 2.75%; in assay [6] it was -48%.
As for `Cc1cc(C)n(-c2nc(C)c(CCO)c(=O)[nH]2)n1`, the growth inhibition in assay [1] is -6.45%; in assay [2], -14.6%; in assay [3], -6.4%; in assay [4], 15.7%; in assay [5], -41.4%; in assay [6] it was -9.1%.
`COC(=O)c1c(O)c2c(c3c1OC(C)(C)CC3)OC(C)(C)CC2`: the growth inhibition in assay [1] was -13.3%; in assay [2], 0.1%; in assay [3] it was -17.1%; in assay [4] it was -2.55%; in assay [5], 8.05%; in assay [6] it was 11.4%.
For `CN(C(=O)c1ccncc1)c1ccccc1`, the growth inhibition was -11.4% in assay [1]; -33.1% in assay [2]; -14.1% in assay [3]; 3.85% in assay [4]; -31.1% in assay [5]; 8.5% in assay [6].
`CCCCC1(C=O)NC(=O)N(C)C1=O` (stereo not given): the growth inhibition in assay [1] is 5%; in assay [2] it was 2.35%; in assay [3], -10.8%; in assay [4] it was 5.6%; in assay [5], 7.2%; in assay [6], -9.35%.
For `CCOC(=O)NC(S(=O)(=O)O)S(=O)(=O)O`, the growth inhibition in assay [1] is 0.6%; in assay [2] it was 9.8%; in assay [3], -25.1%; in assay [4], -9.8%; in assay [5], 16.1%; in assay [6] it was 18.5%.
As for `O=[S@]1Nc2cc(N=Nc3ccccc3)ccc2S1`, the growth inhibition in assay [1] was -3.45%; in assay [2], 16.1%; in assay [3] it was 0.15%; in assay [4] it was -10.5%; in assay [5], -5.05%; in assay [6], -12.1%.
As for `CN(C)Cc1cc(C(=O)/C=C/c2ccccc2Cl)cc(CN(C)C)c1O`, the growth inhibition in assay [1] is -47%; in assay [2], -22.6%; in assay [3], -27.4%; in assay [4], -43.9%; in assay [5] it was 3.9%; in assay [6] it was -31.1%.
`O=[N+]([O-])c1ccc(CS(=O)(=O)O)cc1`: the growth inhibition is 6.25% in assay [1]; -9.05% in assay [2]; -6.4% in assay [3]; -15.1% in assay [4]; 8.8% in assay [5]; -5.6% in assay [6].
On to `COCCO[Si](OCCOC)(OCCOC)OCCOC`, for which the growth inhibition was 4.3% in assay [1]; -10.2% in assay [2]; -1.25% in assay [3]; 11.9% in assay [4]; 7.4% in assay [5]; 10.2% in assay [6].
With `O=C(Nc1nc(=S)[nH][nH]1)C(=O)C(c1cnc2ccc([N+](=O)[O-])cc2n1)[N+](=O)[O-]` (stereo not given), the growth inhibition was -4.5% in assay [1]; -26% in assay [2]; -14.3% in assay [3]; 7.9% in assay [4]; -0.6% in assay [5]; 3.2% in assay [6].
Consider `COC(=O)/C=C(\C(=O)OC)C(C(=O)c1ccccc1)=P(c1ccccc1)(c1ccccc1)c1ccccc1`, for which the growth inhibition was -9.95% in assay [1]; 8.7% in assay [2]; -4.2% in assay [3]; -26.5% in assay [4]; 3.55% in assay [5]; 1.15% in assay [6].
